Screen size: about 4,500 compounds; about 200 (4.4%) were called active. For the sample, actives were picked, then their nearest neighbours and some compounds at random. A number with no mark means an inactive call.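 The calls were made as follows: active = cell survival measured by absorbance rises more than 2.5-fold over infected cells without compound; inactive = the rest.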

The nature of this test: survival after telomere uncapping, modulators, primary screen, cell-based (AID 1259312).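 Also: virus expresses mutant telomerase RNA that uncaps telomeres and kills cells; compound added 2 days after infection so exposure lasts 3 days.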 As to conditions: HCT116 + Ad-hTR-mut, MTT, 5 d; at 10 µM, active compounds read high.
Turning to `O=[N+]([O-])c1cc(Cl)c2cccnc2c1O`, the fold change is 2.

Regarding `O=S1(=O)N=C(N2CCCc3ccccc32)c2ccccc21`, the fold change was 1.46.

With `O=c1c2ccccc2c2nc3c(c(-c4ccccc4)c12)c(=O)c1ccccc13`, the fold change was -1.07.

Turning to `CS(=O)(=O)N1CCc2cc(S(=O)(=O)N3CCC(c4ccccc4)CC3)ccc21`, the fold change is 1.49.

Regarding `N#Cc1c(C(F)(F)F)cc(-c2ccccc2)[nH]c1=S`, the fold change was -1.58.

Regarding `CC1=C(C(=O)OCC2CCCO2)C(c2ccc(C)o2)C2=C(CCCC2=O)N1` (centres undefined), the fold change is 1.18.

Take `CCCCc1ccc(C2C(C#N)=C(N)OC3=C2C(=O)CC(C)(C)C3)s1` (centres undefined): the fold change is 2.3.

For `O=C1/C(=C/c2c(N3CCOCC3)nc3ccccn3c2=O)SC(=S)N1CC1CCCO1` (centres undefined), the fold change was -1.1.

For `COc1ccc(OC)c(N=Cc2cc(Cl)cc(Cl)c2O)c1`, the fold change entry is “inactive”.

On to `c1cnc(SCc2ccc3nsnc3c2)nc1`, for which the fold change was 1.11.

As for `O=C(c1ccc2[nH]c(=O)oc2c1)c1ccc2[nH]c(=O)oc2c1`, the fold change is 1.41.

As to `Nc1cc(Cl)ccc1N1CCOCC1`, the fold change was 1.23.

On to `N#Cc1c(-c2ccc(Cl)cc2Cl)csc1N`, for which the fold change is -1.22.

For `O=[N+]([O-])c1ccc(N=Cc2cc(Br)cc(Br)c2O)c(O)c1`, the fold change result is “inactive”.

`CCOc1ccc2c(c1)-c1c(sn(-c3ccc(OC)cc3)c1=S)C(C)(C)N2`: the fold change was -1.06.

Regarding `N#Cc1c(N)nc2c(c1-c1cccc(Br)c1)CCCCC2`, the fold change was -1.02.

Turning to `O=c1[nH]c2nonc2[nH]c1=O`, the fold change result is “inactive”.

Consider `c1ccc(-n2nnnc2SCSc2nnnn2-c2ccccc2)cc1`, for which the fold change was 3.7 (active).

Regarding `O=[N+]([O-])c1ccc(Sc2nnnn2-c2ccccc2)c2cccnc12`, the fold change is -73.2.

For `O=C1C2C3CC(C(Br)C3Br)C2C(=O)N1c1ccc(Br)cc1` (centres undefined), the fold change is 1.06.

For `Cn1nccc1C(=O)O`, the fold change was 3.48 (active).

On to `COCCNS(=O)(=O)c1ccccc1`, for which the fold change was -1.41.

With `O=S(=O)(c1ccc(Oc2ccc(Br)cc2)cc1)N1CCOCC1`, the fold change was -1.23.

For the compound `COc1cc(NC(=O)CCC(=O)O)nc(OC)n1`, the fold change was -1.34.

For `COC(=O)/C(C#N)=C\c1ccc(C)o1`, the fold change was -2.41.

In the case of `O=S(=O)(c1ccc(Cl)cc1)N1CCc2ccccc21`, the fold change is 4.39 (active).

For `O=[N+]([O-])c1ccc(O)c(C=Nc2ccc(I)cc2)c1`, the fold change entry is “inactive”.

For `CCOC(=O)Cc1csc(N)n1`, the fold change was 1.75.

With `COCCCN1C(=O)/C(=C/c2cccs2)SC1=S`, the fold change is -1.09.

For the compound `S=c1[nH]nc(Cc2ccccc2)n1Cc1ccccc1`, the fold change is 1.06.

With `O=c1[nH]c(O)c(C=Nc2cc(Cl)ccc2O)c(=O)[nH]1`, the fold change entry is “inactive”.

For the compound `Nc1ccc(S(=O)(=O)Nc2ccc(Cl)nn2)cc1`, the fold change was 2.5 (active).

For the compound `O=C(O)c1[nH]ncc1[N+](=O)[O-]`, the fold change is 1.94.

In the case of `Oc1ccc2ccccc2c1N=Nc1ccccc1`, the fold change entry is “inactive”.

For `O=S(=O)(Nc1cccc2ccccc12)N1CCCCC1`, the fold change was -1.29.

As to `O=[N+]([O-])c1ccc(NCCCn2cnc3ccccc32)nc1`, the fold change is 1.16.

Consider `NNC(=O)Cn1c2ccccc2c(=O)c2ccccc21`, for which the fold change was 1.47.

For `COC(=O)c1cc2cc(Br)ccc2o1`, the fold change was -2.17.

In the case of `CNC(=S)Nc1ccccc1`, the fold change is -1.89.

As for `CNc1oc(/C=C/c2ccccc2)nc1S(=O)(=O)c1ccc(Cl)cc1`, the fold change was -1.12.

`O=c1/c(=C\c2ccco2)sc2nnc(-c3ccccc3)n12`: the fold change is -1.37.

For the compound `O=c1[nH]nc(CSCc2ccc3nsnc3c2)[nH]1`, the fold change entry was “active”.

Take `CN(C)CCCN1C(=O)C(O)=C(C(=O)c2ccco2)C1c1cccs1` (centres undefined): the fold change was 1.06.

On to `c1ccc(-c2noc(CSc3nnnn3-c3ccccc3)n2)cc1`, for which the fold change was -1.1.

On to `O=c1nc(N2CCOCC2)nc(Nc2ccccc2)[nH]1`, for which the fold change entry is “active”.

With `O=C(O)CCCn1c(O)c(/C=C2/C=c3ccccc3=NC2=O)sc1=S`, the fold change result is “active”.

In the case of `C1=CN(c2ccccc2)C(C=NCc2ccccc2)=CS1`, the fold change is 3.25 (active).

Turning to `CN(C)C(=O)CSc1nnc(N)s1`, the fold change is 3.85 (active).

For the compound `Cn1c(SC2CCOC2=O)nc2ccccc2c1=O` (centres undefined), the fold change was -1.35.

For the compound `COc1ccc(-c2nn(CN3CCN(C(c4ccccc4)c4ccccc4)CC3)c(=S)n2C)cc1`, the fold change is -1.05.

Consider `Nc1nnc(SCc2ccc(Cl)cc2)s1`, for which the fold change is 1.21.

As to `Cc1cc(C)cc(OCC(=O)N=Nc2c(O)[nH]c3ccccc23)c1`, the fold change result is “inactive”.

With `O=c1ccc2ccccc2[nH]1`, the fold change was -1.85.

With `COc1ccc(N/C=C(\C#N)C(N)=S)cc1OC`, the fold change is -3.68.

As to `CN=C1/C(=N/O)C=CC2CCCCC12` (centres undefined), the fold change result is “inactive”.

As to `O=c1cc(-c2ccc(O)cc2)oc2c(O)c(O)ccc12`, the fold change is 1.16.

In the case of `NC(Cc1cc(F)ccc1F)C(=O)O` (centres undefined), the fold change was -3.72.

Take `O=S(=O)(Nc1ccncc1)c1ccc(Cl)cc1`: the fold change is -1.23.

In the case of `O=[N+]([O-])c1ccc(Nc2ccc3c(c2)OCCO3)nc1`, the fold change was -1.85.

On to `N#CC1=C(N)n2c(s/c(=C\c3ccc(O)cc3)c2=O)=C(C#N)C1c1ccc(O)cc1` (centres undefined), for which the fold change was -3.

In the case of `COc1ccc(S(=O)(=O)NC2CCCCCC2)cc1`, the fold change was 3.33 (active).

Regarding `CSc1ccc(C2C(C#N)=C(N)Oc3n[nH]c(C(C)(C)C)c32)cc1` (centres undefined), the fold change is -1.76.

Take `CN=C1S/C(=C/c2cn(Cc3ccc(F)cc3)c3ccccc23)C(=O)N1C`: the fold change was -1.32.

On to `OCCN=Cc1c(O)ccc2ccccc12`, for which the fold change entry was “inactive”.

As for `O=C(NC1CCCCCC1)C1CC1`, the fold change was -2.47.

Regarding `O=C(O)COc1ccc(Br)cc1/C=C1/NC(=O)NC1=O`, the fold change is 1.24.

Regarding `Cc1nc2ccccc2nc1NO`, the fold change entry was “active”.

`CC(C(=O)Nn1cnnc1)N1C(=O)c2ccccc2C1=O` (centres undefined): the fold change is -8.91.

As for `c1ccc2c(c1)[nH]c1nc3nnnn3nc12`, the fold change result is “active”.

In the case of `COc1cc(C2C(C(=O)OC3CCCCC3)=C(C)NC3=C2C(=O)CC(C)(C)C3)cc(OC)c1OC` (centres undefined), the fold change was -1.82.

For `CN1CC=C2[C@H](C1)[C@@H](c1ccccc1F)C(C#N)=C(N)C2(C#N)C#N`, the fold change is 1.08.

Turning to `N#CC(C#N)C(c1ccsc1)c1c(-c2ccccc2)[nH][nH]c1=O` (centres undefined), the fold change is 3.37 (active).

As for `O=S(=O)(O)c1ccc(-c2nnc(-c3ccccn3)nc2-c2ccc(S(=O)(=O)O)o2)o1`, the fold change is -1.16.

In the case of `N#CC1(C#N)C(c2ccc(Cl)cc2Cl)C(C(=O)c2ccccc2)N2c3ccccc3C=CC21` (centres undefined), the fold change is 1.29.

The values above are taken from PubChem BioAssay AID1259312 (Keith Lab, Institute of Cancer Science, University of …, 2017).
